Out of some 96,000 compounds screened, about 20,000 (21%) were called active. Not all results are given here. A number with no mark means an inactive call.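 The calls were made as follows: active = CYP2C19 inhibition above a set limit at 5 µM in the primary screen (cut at about 50% in these data); inactive = the rest.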

Chain of Cytochrome P450 2C19 (Homo sapiens) (P33261 whole entry, looked up): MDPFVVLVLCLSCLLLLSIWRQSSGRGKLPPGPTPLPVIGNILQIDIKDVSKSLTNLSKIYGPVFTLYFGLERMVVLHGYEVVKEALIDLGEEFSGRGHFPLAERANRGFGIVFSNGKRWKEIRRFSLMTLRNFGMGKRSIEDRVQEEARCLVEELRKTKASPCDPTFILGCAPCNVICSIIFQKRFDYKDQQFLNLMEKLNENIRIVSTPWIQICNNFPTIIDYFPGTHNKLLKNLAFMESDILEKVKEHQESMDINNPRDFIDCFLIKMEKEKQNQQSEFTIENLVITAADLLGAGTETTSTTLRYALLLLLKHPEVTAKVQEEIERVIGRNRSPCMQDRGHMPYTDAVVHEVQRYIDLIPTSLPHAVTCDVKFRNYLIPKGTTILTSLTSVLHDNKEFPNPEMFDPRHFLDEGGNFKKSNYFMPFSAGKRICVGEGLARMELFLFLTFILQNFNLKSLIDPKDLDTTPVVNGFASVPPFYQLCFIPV

This assay has as its target Cytochrome P450 2C19 (Homo sapiens) (UniProt P33261). Kind of assay: blockers of cytochrome P450 2C19 activity – biochemical, luminescence, ADME assay, primary screen (AID 778).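 Also: plate controls were negative control wells for no effect and 2.5 mM tranylcypromine positive control for full effect.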 Conditions: CYP2C19 Supersomes, luciferin-H EGE luminescence, 30 min; at 5 µM; hits give high values.
For the compound `N#Cc1c(N)n(CCOC(=O)c2ccc(Cl)cc2)c2nc3ccccc3nc12`, the inhibition was 29.4%.

Turning to `CCOC(=O)C1CN(S(=O)(=O)c2ccc(F)cc2)C1`, the inhibition was 43.8%.

`COc1ccc2[nH]c(=O)c(CN(CC3CCCO3)C(=O)Nc3ccccc3)cc2c1` (stereo not drawn): the inhibition was 32.6%.

Turning to `CCOC(=O)c1[nH]c2ccccc2c1N=C(C)N(CC)CC`, the inhibition is -9.4%.

Regarding `CCOc1cc(C(=O)N2CCc3cc(OC)c(OC)cc3C2)ccc1OC(F)F`, the inhibition is 51.6% (active).

With `COc1cc2cc(CN(CCN3CCCC3)C(=O)Nc3ccccc3Cl)c(=O)[nH]c2cc1OC`, the inhibition is 7.9%.

Take `CCOC(=O)c1c(C)oc2ccc(OCC(=O)N(CC)CC)cc12`: the inhibition is 47.5%.

Turning to `COC(=O)C1=C(C)OC(N)=C(C#N)C1c1cc(OC)ccc1OC` (stereo not drawn), the inhibition is 53.3% (active).

As for `COc1ccccc1C(=O)Nc1nc2nc(-c3ccccc3)cc(=O)n2[nH]1`, the inhibition is 7.1%.

On to `c1ccc2c(CSCc3nc4ccccc4[nH]3)cccc2c1`, for which the inhibition was 89.3% (active).

`COC(=O)c1ccc(N(CC(=O)NC2CCCC2)C(=O)CNC(=O)c2ccco2)cc1`: the inhibition was -6.6%.

In the case of `COc1ccc(/C(O)=C2\C(=O)C(=O)N(Cc3ccco3)C2c2ccc(OC)cc2OC)cc1` (stereo not drawn), the inhibition was 3.4%.

As for `Clc1ccc2c(c1)C1=C(C(c3ccncc3)O2)C(c2ccc(Br)cc2)n2ncnc2N1` (stereo not drawn), the inhibition was 86.1% (active).

Turning to `CCN(CC)c1ccc(C2C3CCCCC3(O)CCN2CC(=O)Nc2ccccc2)cc1` (stereo not drawn), the inhibition was 21.9%.

Regarding `O=CN1CCN(C2CC(=O)N(c3ccc4c(c3)OCO4)C2=O)CC1` (stereo not drawn), the inhibition was -12%.

Regarding `CCCN1C(=O)C(NS(=O)(=O)c2ccc(N)cc2)(C(F)(F)F)C(C(=O)OC)=C1C` (stereo not drawn), the inhibition is 6.9%.

Take `O=C(CCC(=O)OCC(F)(F)C(F)F)NCc1ccccc1`: the inhibition was 71.6% (active).

On to `NC(=O)C1(N2CCCCC2)CCN(C2CC(=O)N(Cc3ccc(N4CCCC4=O)cc3)C2=O)CC1` (stereo not drawn), for which the inhibition is 22.1%.

In the case of `CCCCC(=O)N(c1ccc(OC)cc1)C1C=CS(=O)(=O)C1` (stereo not drawn), the inhibition is 19.8%.

With `COc1ccc2oc(=O)c(C(=O)O)cc2c1`, the inhibition was -14.5%.

`CCOC(=O)CNC(=O)CSc1nnc(-c2cccc(OC)c2)n1CC`: the inhibition was 20.1%.

As to `O=C(CC1CCCCC1)Nc1c2c(nn1-c1ccc(F)cc1)CS(=O)(=O)C2`, the inhibition is 5%.

Regarding `COC(=O)c1[nH]c2ccccc2c1NC(=O)CN1CCCc2ccccc21`, the inhibition is 26%.

With `Cc1cc(C)c2c(-n3cccc3)c(NC(=O)OCc3ccccc3)sc2n1`, the inhibition is 4.8%.

As to `O=S(=O)(Nc1nccs1)c1ccc2c(c1)OCCO2`, the inhibition is 56.7% (active).

Turning to `Cc1nn(-c2ccccc2)c(Cl)c1C(=O)Nc1ccccc1`, the inhibition is 39.2%.

Consider `O/N=C(\c1ccc2c(c1)OCCO2)C1CCCCC1`, for which the inhibition is 49.8%.

For `O=C(C1CCCO1)N(Cc1ccccc1)c1ccccc1` (stereo not drawn), the inhibition was 0%.

For `CN1CCN(c2ccc([N+](=O)[O-])c(Sc3nc4ccccc4[nH]3)c2)CC1`, the inhibition is 33.8%.

Take `COc1ccc(F)cc1S(=O)(=O)Nc1ccc2c(c1)OCO2`: the inhibition was 69.4% (active).

Regarding `CC1CCc2c(sc3nc4n(c(=O)c23)CCS4)C1` (stereo not drawn), the inhibition is -6.7%.

Consider `COc1ccc(C)cc1NC(=O)CCS(=O)(=O)c1cccc2nonc12`, for which the inhibition was 82.1% (active).

With `Cc1cc(C)cc(N(CC(=O)N2CC=C(c3ccccc3)CC2)S(=O)(=O)c2c(C)noc2C)c1`, the inhibition is 89.1% (active).

Consider `O=C(COc1ncnc2c(Cl)cc(Cl)cc12)N1CCN(S(=O)(=O)c2ccccc2)CC1`, for which the inhibition was -6.9%.

Regarding `Cn1c(=O)c2c(ncn2CC(COCc2ccccc2Cl)OCc2ccccc2Cl)n(C)c1=O` (stereo not drawn), the inhibition is 49.2%.

On to `CCn1c(CSc2nncn2-c2ccc(OC)cc2)nc2cc(S(=O)(=O)N(C)C)ccc21`, for which the inhibition is 21.5%.

On to `CC1CCCC(NC(=O)CN2CCN(Cc3ccc(Cl)cc3)C2=O)C1C` (stereo not drawn), for which the inhibition was 18.3%.

On to `CCC(C)NC(=O)CSC1=Nc2ccccc2C2=NC(CCC(=O)NCc3ccco3)C(=O)N12` (stereo not drawn), for which the inhibition is 6.1%.

On to `Cc1cc(C)n2nc(C(=O)Oc3ccc4c(c3)OCO4)nc2n1`, for which the inhibition is -10.7%.

With `NC(CSC12CC3CC(CC(C3)C1)C2)C(=O)O` (stereo not drawn), the inhibition is 12.9%.

As to `Cc1nc(N2CCOCC2)nc2c1CCCC2`, the inhibition was 28.5%.

Turning to `O=C(CCN1C(=O)COc2ccccc21)NCCCN1CCN(c2ccc(F)cc2)CC1`, the inhibition is -10.1%.

For the compound `O=C(COC(=O)c1n[nH]c2ccccc12)NCc1ccccc1`, the inhibition was 76.4% (active).

Take `CCSC(C)CC1C/C(=N/O)c2c(C)noc2C1` (stereo not drawn): the inhibition is 40.9%.

As to `O=C(Nc1ccc(Cl)cc1)c1cc2nc(C3CC3)cc(C(F)(F)F)n2n1`, the inhibition is -6.4%.

`CCCCSc1nc2c(c(=O)n1CC)SC(C)C2` (stereo not drawn): the inhibition was 42%.

With `CC(C)OC(=O)C(C#N)c1nc2ccccc2nc1N1CCN(Cc2ccccc2)CC1` (stereo not drawn), the inhibition was 30.6%.

Take `CC1(C)CC(=O)C=C(NCCN2CCNCC2)C1`: the inhibition was -7.9%.

On to `CC(=O)Oc1ccc(C)cc1N1C(=O)c2ccc(C(=O)O)cc2C1=O`, for which the inhibition was -15.2%.

Consider `CCOC(=O)c1nc(C)n(-c2ccc(Cl)cc2Cl)n1`, for which the inhibition was 16.5%.

With `Cc1ccc(OS(=O)Nc2cccc3nccnc23)cc1` (stereo not drawn), the inhibition was 38.8%.

On to `CC(=O)OCc1cc(=O)n(C)c(=O)n1C`, for which the inhibition is 1.9%.

`CCOC(=O)CSc1nnc(CNc2nc(-c3ccccc3)cs2)n1C`: the inhibition was 35%.

On to `Cc1c(C=O)c2ccccn2c1C(=O)c1ccncc1`, for which the inhibition is 85.8% (active).

On to `Cc1c(CN2CCC(C)CC2)c(=O)n(-c2ccccc2)n1C`, for which the inhibition is -0.1%.

For `CC1(C)Oc2ccc(C(=O)N3CCOCC3)cc2N(CC(=O)Nc2ccccc2)C1=O`, the inhibition is 30.3%.

Consider `O=C(NC1CCCCC1)c1cc([N+](=O)[O-])ccc1N1CCOCC1`, for which the inhibition was -1.9%.

`CCCn1c(SCC(=O)Nc2cccc(C(=O)OCC)c2)nnc1-c1ccoc1C`: the inhibition is 32.5%.

With `O=C1CC(Cc2ccccc2)C(=O)N1c1ccc(Cl)cn1` (stereo not drawn), the inhibition was 59.4% (active).

As to `COc1ccc(-c2nc(CS(=O)CC(=O)N3CCc4ccccc4C3)c(C)o2)cc1` (stereo not drawn), the inhibition was 17.7%.

For the compound `CCS(=O)(=O)N1CCN(C(=O)c2cccs2)CC1`, the inhibition was 56.5% (active).

Consider `O=c1c2ccccc2nc2n1C(CSc1ccc(F)cc1)CN2` (stereo not drawn), for which the inhibition was -3.9%.

For `COc1ccc(CN(C(=O)c2cccs2)c2nccs2)cc1OC`, the inhibition is 100% (active).

For orientation: inhibition means the drop in the measured response relative to a control, in per cent.
